Among the data in article PMC7862700, “An all-to-all approach to the identification of sequence-specific readers for epigenetic DNA modifications on cytosine” are binding signal values, retold here.

Common to all, as to test: DAPPL (digital affinity profiling via proximity ligation, sequencing); 10 mM Tris-HCl pH 7.5, 50 mM NaCl, 1 mM DTT, 4% glycerol, room temperature, 30 min; GST-TFs on glutathione beads, 16-mer random dsDNA library, 0.1% formaldehyde crosslink after washing; high values mean tight binding
The target in one assay is T1, FLI1 (Homo sapiens, UniProt Q01543 1-452).
T1 sequence: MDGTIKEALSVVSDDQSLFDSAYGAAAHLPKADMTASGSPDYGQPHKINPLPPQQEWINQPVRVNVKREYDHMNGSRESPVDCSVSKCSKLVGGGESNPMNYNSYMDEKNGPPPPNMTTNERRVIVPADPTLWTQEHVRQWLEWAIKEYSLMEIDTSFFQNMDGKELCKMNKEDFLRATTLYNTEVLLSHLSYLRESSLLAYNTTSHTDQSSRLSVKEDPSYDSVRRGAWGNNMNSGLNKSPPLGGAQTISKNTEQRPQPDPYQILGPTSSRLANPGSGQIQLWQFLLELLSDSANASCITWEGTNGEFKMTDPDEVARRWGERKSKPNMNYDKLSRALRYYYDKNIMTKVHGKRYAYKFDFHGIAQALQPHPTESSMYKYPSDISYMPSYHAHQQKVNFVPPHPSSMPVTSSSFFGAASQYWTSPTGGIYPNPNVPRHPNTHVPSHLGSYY
To be noted: protein: recombinant; tags: N-terminal GST; dsDNA, one strand shown. The gist of the method: (§1)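 Each value of binding signal is a hexamer's read frequency for a factor divided by the same hexamer's frequency in the tag-only sample. Barcoded, bead-captured GST fusions of human transcription factors made in yeast were pooled with that sample and incubated with 200 nmole of a random double-stranded 16-mer DNA library in Tris/NaCl/DTT/glycerol buffer at room temperature for 30 min. Washing, 0.1% formaldehyde crosslinking, proximity ligation, PCR and Illumina NextSeq500 sequencing followed.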

The next assay deals with T2, ELK1 (Homo sapiens, UniProt P19419 1-428).
T2 sequence: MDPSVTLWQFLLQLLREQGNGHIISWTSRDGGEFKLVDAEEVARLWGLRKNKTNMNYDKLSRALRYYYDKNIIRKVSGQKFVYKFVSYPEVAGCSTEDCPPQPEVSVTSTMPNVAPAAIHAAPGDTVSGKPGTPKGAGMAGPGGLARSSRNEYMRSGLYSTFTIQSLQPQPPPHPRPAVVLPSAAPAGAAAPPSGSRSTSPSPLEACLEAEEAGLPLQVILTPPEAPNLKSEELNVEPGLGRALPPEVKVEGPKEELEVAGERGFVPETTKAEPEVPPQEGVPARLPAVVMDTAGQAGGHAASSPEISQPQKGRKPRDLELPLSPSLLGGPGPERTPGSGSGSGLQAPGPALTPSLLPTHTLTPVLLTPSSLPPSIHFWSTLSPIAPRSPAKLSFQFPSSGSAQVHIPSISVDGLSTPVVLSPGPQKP
To be noted: protein: recombinant; tags: N-terminal GST; dsDNA, one strand shown. In short, it runs like this: as §1

The next assay addresses T3, ERG (Homo sapiens, UniProt P11308 1-479).
T3 sequence: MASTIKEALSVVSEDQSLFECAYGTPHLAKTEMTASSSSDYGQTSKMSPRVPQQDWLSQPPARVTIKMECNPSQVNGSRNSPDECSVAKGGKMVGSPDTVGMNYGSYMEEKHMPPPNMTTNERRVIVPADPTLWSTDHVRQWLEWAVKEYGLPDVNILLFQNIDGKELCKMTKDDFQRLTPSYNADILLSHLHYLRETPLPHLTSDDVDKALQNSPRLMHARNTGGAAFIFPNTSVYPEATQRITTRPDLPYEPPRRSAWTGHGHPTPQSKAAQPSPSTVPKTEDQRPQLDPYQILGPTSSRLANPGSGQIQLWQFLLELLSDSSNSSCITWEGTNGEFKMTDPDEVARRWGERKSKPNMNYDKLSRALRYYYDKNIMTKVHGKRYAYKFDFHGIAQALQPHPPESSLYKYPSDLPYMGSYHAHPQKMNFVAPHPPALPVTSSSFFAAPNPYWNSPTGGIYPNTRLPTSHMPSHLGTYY
To be noted: protein: recombinant; tags: N-terminal GST; dsDNA, one strand shown. The gist of the method: as §1

A further assay deals with ELF1 (Homo sapiens, UniProt P32519 1-619). Particulars: protein: recombinant; tags: N-terminal GST; dsDNA, one strand shown. In short, it runs like this: as §1
Sequence of ELF1 (P32519 whole entry): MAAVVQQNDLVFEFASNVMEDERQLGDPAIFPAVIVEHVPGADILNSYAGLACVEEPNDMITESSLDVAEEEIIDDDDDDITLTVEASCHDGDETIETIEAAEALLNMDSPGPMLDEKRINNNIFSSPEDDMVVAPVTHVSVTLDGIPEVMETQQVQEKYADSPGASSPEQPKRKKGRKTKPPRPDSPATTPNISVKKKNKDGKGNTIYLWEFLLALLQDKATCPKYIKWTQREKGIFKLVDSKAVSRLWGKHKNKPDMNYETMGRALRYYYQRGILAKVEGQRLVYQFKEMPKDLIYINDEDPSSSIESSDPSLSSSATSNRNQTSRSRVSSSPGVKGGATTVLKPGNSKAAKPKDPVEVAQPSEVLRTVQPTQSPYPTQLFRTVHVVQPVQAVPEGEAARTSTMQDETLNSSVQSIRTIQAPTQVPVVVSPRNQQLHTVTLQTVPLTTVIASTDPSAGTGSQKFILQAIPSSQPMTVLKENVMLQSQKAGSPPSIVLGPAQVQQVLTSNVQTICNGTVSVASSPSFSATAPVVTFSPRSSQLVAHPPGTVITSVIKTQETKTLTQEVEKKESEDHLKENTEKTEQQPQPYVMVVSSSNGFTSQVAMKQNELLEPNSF
A further assay deals with T4, EHF (Homo sapiens, UniProt Q9NZC4 1-300).
T4 sequence: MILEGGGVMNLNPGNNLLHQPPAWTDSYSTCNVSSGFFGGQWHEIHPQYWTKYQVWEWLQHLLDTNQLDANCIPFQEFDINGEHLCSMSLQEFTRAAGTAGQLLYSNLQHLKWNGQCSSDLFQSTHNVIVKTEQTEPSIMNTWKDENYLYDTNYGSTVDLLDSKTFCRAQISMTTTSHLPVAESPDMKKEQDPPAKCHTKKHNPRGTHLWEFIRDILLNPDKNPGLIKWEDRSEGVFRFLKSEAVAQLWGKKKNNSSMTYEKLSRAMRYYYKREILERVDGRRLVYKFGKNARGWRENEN
To be noted: protein: recombinant; tags: N-terminal GST; dsDNA, one strand shown. In short, it runs like this: as §1

Another assay deals with SPI1 (Homo sapiens, UniProt P17947 1-270). To be noted: protein: recombinant; tags: N-terminal GST; dsDNA, one strand shown. In short, it runs like this:
as §1

The next assay deals with SPIB (Homo sapiens, UniProt Q01892 1-262). Particulars: protein: recombinant; tags: N-terminal GST; dsDNA, one strand shown. The gist of the method:
as §1

A further assay addresses T5, ELK3 (Homo sapiens, UniProt P41970 1-407).
T5 sequence: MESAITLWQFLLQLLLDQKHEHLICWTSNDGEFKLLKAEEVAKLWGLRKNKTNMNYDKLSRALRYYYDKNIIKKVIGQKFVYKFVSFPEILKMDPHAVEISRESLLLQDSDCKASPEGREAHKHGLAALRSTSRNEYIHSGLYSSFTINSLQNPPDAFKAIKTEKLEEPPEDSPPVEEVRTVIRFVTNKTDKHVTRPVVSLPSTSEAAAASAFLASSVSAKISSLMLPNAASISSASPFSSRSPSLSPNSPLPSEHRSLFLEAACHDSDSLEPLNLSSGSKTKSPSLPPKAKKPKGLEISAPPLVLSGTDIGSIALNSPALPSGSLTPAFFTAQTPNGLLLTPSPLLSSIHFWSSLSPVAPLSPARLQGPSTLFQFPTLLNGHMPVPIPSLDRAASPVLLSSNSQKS
Particulars: protein: recombinant; tags: N-terminal GST; dsDNA, one strand shown. The gist of the method:
as §1

In a further assay the target is T6, FEV (Homo sapiens, UniProt Q99581 1-238).
T6 sequence: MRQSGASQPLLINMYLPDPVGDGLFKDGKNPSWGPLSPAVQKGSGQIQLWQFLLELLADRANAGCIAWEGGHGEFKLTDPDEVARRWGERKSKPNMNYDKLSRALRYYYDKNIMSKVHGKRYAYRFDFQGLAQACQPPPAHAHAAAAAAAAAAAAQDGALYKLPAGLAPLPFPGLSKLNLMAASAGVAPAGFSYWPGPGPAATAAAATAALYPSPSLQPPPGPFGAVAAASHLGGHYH
To be noted: protein: recombinant; tags: N-terminal GST; dsDNA, one strand shown. In short, it runs like this: as §1

A further assay addresses ETV5 (Homo sapiens, UniProt P41161 1-510). To be noted: protein: recombinant; tags: N-terminal GST; dsDNA, one strand shown. The gist of the method: as §1
The target of another assay is HSF1 (Homo sapiens, UniProt Q00613 1-529). To be noted: protein: recombinant; tags: N-terminal GST; chain copies: 3; dsDNA, one strand shown. In short, it runs like this:
as §1

A further assay has as its target ELF4 (Homo sapiens, UniProt Q99607 1-663). To be noted: protein: recombinant; tags: N-terminal GST; dsDNA, one strand shown. The gist of the method:
as §1

The target in another assay is T7, ELK4 (Homo sapiens, UniProt P28324-2 1-405).
T7 sequence: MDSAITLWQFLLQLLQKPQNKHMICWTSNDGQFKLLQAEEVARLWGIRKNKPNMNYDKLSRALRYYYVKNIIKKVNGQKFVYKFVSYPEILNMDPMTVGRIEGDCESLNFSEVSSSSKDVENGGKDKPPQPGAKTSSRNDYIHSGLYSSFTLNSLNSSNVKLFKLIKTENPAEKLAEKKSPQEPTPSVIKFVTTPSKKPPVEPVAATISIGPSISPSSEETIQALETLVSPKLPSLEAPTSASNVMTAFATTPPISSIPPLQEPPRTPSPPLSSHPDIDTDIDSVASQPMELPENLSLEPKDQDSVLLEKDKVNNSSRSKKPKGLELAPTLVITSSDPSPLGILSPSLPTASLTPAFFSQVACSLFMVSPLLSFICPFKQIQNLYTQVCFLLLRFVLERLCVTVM
To be noted: protein: recombinant; tags: N-terminal GST; dsDNA, one strand shown. The gist of the method:
as §1

For the next assay, the target named is T8, ELF3 (Homo sapiens, UniProt P78545 1-371).
T8 sequence: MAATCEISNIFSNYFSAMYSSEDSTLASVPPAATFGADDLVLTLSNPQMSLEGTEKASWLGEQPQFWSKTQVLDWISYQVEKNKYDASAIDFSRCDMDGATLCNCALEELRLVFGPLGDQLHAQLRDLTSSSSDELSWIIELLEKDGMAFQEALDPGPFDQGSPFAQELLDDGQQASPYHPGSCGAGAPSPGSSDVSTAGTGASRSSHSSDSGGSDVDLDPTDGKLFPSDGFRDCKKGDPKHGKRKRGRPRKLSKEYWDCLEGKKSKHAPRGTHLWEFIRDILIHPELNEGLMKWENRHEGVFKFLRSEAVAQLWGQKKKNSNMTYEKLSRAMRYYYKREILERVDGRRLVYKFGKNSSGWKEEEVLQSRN
Particulars: protein: recombinant; tags: N-terminal GST; dsDNA, one strand shown. In short, it runs like this:
as §1

In another assay the target is CRX (Homo sapiens, UniProt O43186 1-299). To be noted: protein: recombinant; tags: N-terminal GST; dsDNA, one strand shown. The gist of the method:
as §1

In another assay the target is ETV1 (Homo sapiens, UniProt P50549 1-477). To be noted: protein: recombinant; tags: N-terminal GST; dsDNA, one strand shown. In short, it runs like this:
as §1

A further assay addresses T9, GABPA (Homo sapiens, UniProt Q06546 1-454).
T9 sequence: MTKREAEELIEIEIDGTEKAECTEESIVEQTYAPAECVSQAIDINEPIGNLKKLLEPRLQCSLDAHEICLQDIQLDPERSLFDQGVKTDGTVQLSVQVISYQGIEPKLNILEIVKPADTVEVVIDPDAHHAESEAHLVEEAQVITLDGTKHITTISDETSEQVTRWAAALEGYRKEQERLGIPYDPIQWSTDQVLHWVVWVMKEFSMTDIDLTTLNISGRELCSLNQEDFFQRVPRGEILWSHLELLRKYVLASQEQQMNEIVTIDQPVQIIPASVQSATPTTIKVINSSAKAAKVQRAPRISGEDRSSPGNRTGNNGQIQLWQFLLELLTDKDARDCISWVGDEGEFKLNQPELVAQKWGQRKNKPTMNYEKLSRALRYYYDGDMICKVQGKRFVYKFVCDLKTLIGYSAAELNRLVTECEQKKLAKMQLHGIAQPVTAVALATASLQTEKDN
Particulars: protein: recombinant; tags: N-terminal GST; dsDNA, one strand shown. The gist of the method: as §1

Sequence of CRX (O43186 whole entry): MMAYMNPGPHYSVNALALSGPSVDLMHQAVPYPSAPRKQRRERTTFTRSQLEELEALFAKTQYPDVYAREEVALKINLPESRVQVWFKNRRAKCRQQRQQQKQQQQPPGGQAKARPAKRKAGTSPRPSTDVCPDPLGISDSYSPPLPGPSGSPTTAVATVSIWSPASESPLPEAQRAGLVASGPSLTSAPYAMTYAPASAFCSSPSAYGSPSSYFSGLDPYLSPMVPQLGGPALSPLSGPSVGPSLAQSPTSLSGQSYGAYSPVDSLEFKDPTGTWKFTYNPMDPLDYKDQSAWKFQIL
Sequence of HSF1 (Q00613 whole entry): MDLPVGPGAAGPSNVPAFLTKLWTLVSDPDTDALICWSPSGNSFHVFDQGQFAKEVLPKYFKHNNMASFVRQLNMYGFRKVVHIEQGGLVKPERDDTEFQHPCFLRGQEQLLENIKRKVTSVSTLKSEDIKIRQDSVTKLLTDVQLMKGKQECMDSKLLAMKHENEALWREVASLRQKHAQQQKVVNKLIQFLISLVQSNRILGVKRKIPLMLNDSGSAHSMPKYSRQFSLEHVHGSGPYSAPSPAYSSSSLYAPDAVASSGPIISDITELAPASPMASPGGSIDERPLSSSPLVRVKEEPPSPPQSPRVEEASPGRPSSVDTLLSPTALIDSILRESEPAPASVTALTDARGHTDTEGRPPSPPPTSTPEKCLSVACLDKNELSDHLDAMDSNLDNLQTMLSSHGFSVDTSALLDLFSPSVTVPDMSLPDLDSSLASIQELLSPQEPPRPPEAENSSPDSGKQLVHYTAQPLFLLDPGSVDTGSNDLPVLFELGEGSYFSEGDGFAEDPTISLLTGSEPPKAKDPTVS
Sequence of ETV5 (P41161 whole entry): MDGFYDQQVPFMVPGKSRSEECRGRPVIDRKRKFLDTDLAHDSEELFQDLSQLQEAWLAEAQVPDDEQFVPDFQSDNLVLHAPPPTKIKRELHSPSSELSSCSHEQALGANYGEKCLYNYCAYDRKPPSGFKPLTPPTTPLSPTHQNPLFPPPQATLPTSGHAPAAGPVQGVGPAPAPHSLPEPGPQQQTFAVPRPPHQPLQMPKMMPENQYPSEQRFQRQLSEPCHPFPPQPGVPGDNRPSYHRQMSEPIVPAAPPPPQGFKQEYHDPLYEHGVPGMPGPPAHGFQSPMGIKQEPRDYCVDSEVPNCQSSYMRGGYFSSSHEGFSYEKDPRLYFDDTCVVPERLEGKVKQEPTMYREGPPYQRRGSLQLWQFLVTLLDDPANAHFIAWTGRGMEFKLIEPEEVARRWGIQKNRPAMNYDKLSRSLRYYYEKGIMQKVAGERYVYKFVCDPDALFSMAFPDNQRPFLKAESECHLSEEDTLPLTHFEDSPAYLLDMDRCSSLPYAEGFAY
Sequence of ETV1 (P50549 whole entry): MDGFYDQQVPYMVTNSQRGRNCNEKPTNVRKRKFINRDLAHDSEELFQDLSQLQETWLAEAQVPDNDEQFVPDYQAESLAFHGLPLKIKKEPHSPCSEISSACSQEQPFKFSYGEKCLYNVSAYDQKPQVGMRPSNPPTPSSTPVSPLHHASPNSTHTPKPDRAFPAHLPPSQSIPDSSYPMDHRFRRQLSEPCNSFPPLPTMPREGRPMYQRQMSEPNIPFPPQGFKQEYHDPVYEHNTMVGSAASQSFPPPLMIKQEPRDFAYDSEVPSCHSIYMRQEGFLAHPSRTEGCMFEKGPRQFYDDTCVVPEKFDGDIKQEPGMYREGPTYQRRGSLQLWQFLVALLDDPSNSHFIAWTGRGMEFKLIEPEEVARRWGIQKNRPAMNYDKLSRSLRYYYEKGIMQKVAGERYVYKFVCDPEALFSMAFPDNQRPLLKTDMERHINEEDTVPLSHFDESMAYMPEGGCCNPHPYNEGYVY
Sequence of ELF4 (Q99607 whole entry): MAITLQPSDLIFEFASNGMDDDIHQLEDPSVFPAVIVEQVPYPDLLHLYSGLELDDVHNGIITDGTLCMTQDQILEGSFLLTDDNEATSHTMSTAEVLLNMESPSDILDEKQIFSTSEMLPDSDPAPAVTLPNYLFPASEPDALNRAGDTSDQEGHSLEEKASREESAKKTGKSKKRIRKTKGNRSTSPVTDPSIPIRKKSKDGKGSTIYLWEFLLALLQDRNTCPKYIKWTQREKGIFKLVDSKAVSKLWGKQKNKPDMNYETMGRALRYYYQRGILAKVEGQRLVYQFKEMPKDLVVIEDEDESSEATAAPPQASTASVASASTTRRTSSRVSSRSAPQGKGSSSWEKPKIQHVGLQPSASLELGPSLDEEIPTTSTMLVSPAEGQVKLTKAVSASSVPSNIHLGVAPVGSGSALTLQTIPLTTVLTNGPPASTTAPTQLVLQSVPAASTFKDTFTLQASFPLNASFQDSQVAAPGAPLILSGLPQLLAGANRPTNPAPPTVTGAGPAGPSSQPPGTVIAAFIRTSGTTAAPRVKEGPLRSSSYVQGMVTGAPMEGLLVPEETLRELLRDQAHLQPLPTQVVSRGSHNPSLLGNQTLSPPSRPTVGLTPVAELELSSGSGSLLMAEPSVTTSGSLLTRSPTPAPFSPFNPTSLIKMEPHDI
Sequence of SPIB (Q01892 whole entry): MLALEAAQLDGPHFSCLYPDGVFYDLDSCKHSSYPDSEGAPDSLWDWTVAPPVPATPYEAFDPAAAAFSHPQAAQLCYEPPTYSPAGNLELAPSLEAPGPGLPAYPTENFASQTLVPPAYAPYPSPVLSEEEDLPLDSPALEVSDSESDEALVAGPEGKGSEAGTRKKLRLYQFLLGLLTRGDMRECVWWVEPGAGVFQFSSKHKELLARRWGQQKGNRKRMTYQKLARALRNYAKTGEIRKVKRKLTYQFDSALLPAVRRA

With AAGCGA, the binding signal is 1.02 fold enrichment (6-mer frequency, TF over GST control) in the assay with FLI1; 1.02 fold enrichment (6-mer frequency, TF over GST control) with ELK1; 1.11 fold enrichment (6-mer frequency, TF over GST control) with ERG; 1.06 fold enrichment (6-mer frequency, TF over GST control) with ELF1; 1.19 fold enrichment (6-mer frequency, TF over GST control) with EHF; 1.07 fold enrichment (6-mer frequency, TF over GST control) with SPI1. Further, the binding signal is 1 fold enrichment (6-mer frequency, TF over GST control) with SPIB; 1.07 fold enrichment (6-mer frequency, TF over GST control) with ELK3; 1.04 fold enrichment (6-mer frequency, TF over GST control) with FEV; 1.04 fold enrichment (6-mer frequency, TF over GST control) in the assay with ETV5; 1.04 fold enrichment (6-mer frequency, TF over GST control) with HSF1; 1.09 fold enrichment (6-mer frequency, TF over GST control) in the assay with ELF4. Also, the binding signal with ELK4 is 1.06 fold enrichment (6-mer frequency, TF over GST control); in the assay with ELF3 it was 1.08 fold enrichment (6-mer frequency, TF over GST control); with CRX it was 1.09 fold enrichment (6-mer frequency, TF over GST control); with ETV1, 1 fold enrichment (6-mer frequency, TF over GST control).

As for AGGGCT, the binding signal with FLI1 was 1.03 fold enrichment (6-mer frequency, TF over GST control); with GABPA, 1.05 fold enrichment (6-mer frequency, TF over GST control); in the assay with ERG, 1.07 fold enrichment (6-mer frequency, TF over GST control); in the assay with ELF1 it was 1.01 fold enrichment (6-mer frequency, TF over GST control); with EHF, 1.04 fold enrichment (6-mer frequency, TF over GST control); with ELK3, 1.08 fold enrichment (6-mer frequency, TF over GST control). Further, the binding signal was 1.03 fold enrichment (6-mer frequency, TF over GST control) in the assay with FEV; 1.06 fold enrichment (6-mer frequency, TF over GST control) with ETV5; 1.03 fold enrichment (6-mer frequency, TF over GST control) with HSF1; 1.07 fold enrichment (6-mer frequency, TF over GST control) with ELF4; 1.02 fold enrichment (6-mer frequency, TF over GST control) with ELK4; 1.26 fold enrichment (6-mer frequency, TF over GST control) in the assay with CRX. In addition, the binding signal in the assay with ETV1 was 1.11 fold enrichment (6-mer frequency, TF over GST control).
